Assay in all cases: DAPPL (digital affinity profiling via proximity ligation, sequencing); 10 mM Tris-HCl pH 7.5, 50 mM NaCl, 1 mM DTT, 4% glycerol, room temperature, 30 min; GST-TFs on glutathione beads, 16-mer random dsDNA library, 0.1% formaldehyde crosslink after washing; high values mean tight binding
The target of one test is T1, FEV (Homo sapiens, UniProt Q99581 1-238).
T1 sequence: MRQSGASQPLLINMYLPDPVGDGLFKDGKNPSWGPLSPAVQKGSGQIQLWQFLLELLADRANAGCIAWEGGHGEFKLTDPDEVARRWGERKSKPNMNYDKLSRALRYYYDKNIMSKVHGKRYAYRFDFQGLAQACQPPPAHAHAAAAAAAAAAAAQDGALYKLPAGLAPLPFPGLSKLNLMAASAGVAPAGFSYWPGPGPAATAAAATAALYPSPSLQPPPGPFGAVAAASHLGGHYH
As to conditions: protein: recombinant; tags: N-terminal GST; dsDNA, one strand shown. In a few lines:
(§1)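 Pools were built from human transcription factors expressed in yeast as GST fusions, captured on glutathione beads and DNA-barcoded, along with a tag-only sample. Incubation with 200 nmole of a 16-mer random double-stranded DNA library lasted 30 min at room temperature in Tris/NaCl/DTT/glycerol buffer, and was followed by washing, 0.1% formaldehyde crosslinking, proximity ligation, PCR amplification and Illumina NextSeq500 sequencing. Binding signal is the quotient of each hexamer's read frequency for a factor and its frequency for the tag-only sample.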

A further test concerns the target ETV5 (Homo sapiens, UniProt P41161 1-510). The conditions noted are these: protein: recombinant; tags: N-terminal GST; dsDNA, one strand shown. In a few lines:
as §1

The next test has as its target HSF1 (Homo sapiens, UniProt Q00613 1-529). As to conditions: protein: recombinant; tags: N-terminal GST; chain copies: 3; dsDNA, one strand shown. The method in brief: as §1
The target in another test is T2, SPIC (Homo sapiens, UniProt Q8N5J4 1-248).
T2 sequence: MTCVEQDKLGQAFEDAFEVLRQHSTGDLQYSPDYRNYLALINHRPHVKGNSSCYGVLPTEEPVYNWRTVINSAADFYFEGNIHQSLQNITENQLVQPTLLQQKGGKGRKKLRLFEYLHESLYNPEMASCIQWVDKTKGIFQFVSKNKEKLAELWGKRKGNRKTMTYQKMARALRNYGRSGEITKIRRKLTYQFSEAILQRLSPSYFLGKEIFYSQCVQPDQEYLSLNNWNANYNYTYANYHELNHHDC
As to conditions: protein: recombinant; tags: N-terminal GST; dsDNA, one strand shown. The method in brief:
as §1

The target in a further test is ELF4 (Homo sapiens, UniProt Q99607 1-663). The conditions noted are these: protein: recombinant; tags: N-terminal GST; dsDNA, one strand shown. The method in brief: as §1
For another test, the target named is T3, ELK4 (Homo sapiens, UniProt P28324-2 1-405).
T3 sequence: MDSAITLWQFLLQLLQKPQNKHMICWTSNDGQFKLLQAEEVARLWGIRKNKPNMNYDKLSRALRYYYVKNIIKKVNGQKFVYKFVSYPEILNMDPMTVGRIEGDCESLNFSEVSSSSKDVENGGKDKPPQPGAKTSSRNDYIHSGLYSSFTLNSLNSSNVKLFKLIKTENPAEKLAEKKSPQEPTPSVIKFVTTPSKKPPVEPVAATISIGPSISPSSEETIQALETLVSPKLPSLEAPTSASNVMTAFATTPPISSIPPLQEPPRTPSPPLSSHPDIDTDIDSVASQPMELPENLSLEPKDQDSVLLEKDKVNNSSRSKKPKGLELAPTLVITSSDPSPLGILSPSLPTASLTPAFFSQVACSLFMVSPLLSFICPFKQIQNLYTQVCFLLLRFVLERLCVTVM
The conditions noted are these: protein: recombinant; tags: N-terminal GST; dsDNA, one strand shown. In a few lines: as §1

In another test the target is T4, ETV2 (Homo sapiens, UniProt O00321 1-342).
T4 sequence: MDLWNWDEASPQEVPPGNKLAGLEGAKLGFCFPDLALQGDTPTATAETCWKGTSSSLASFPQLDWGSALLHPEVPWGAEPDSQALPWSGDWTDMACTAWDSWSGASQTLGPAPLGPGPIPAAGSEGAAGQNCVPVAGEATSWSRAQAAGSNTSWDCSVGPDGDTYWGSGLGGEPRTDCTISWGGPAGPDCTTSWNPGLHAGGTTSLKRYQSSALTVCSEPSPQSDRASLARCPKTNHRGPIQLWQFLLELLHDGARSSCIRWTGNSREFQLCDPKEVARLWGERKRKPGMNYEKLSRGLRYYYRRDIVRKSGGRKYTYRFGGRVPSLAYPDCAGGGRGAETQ
As to conditions: protein: recombinant; tags: N-terminal GST; dsDNA, one strand shown. In a few lines: as §1

A further test concerns the target T5, ELF3 (Homo sapiens, UniProt P78545 1-371).
T5 sequence: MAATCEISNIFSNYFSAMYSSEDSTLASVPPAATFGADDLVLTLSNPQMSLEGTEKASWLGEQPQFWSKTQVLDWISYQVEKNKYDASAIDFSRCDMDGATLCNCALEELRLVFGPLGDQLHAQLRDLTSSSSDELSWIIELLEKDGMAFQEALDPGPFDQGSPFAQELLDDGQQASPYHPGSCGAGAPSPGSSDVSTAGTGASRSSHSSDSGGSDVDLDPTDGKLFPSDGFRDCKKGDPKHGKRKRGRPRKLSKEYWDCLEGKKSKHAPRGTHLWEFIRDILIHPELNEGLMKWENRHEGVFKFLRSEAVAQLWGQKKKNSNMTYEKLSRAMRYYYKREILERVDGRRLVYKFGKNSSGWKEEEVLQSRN
As to conditions: protein: recombinant; tags: N-terminal GST; dsDNA, one strand shown. The method in brief: as §1

A further test concerns the target CRX (Homo sapiens, UniProt O43186 1-299). As to conditions: protein: recombinant; tags: N-terminal GST; dsDNA, one strand shown. The method in brief:
as §1

A further test concerns the target ETV1 (Homo sapiens, UniProt P50549 1-477). The conditions noted are these: protein: recombinant; tags: N-terminal GST; dsDNA, one strand shown. The method in brief: as §1
The target in another test is T6, ERF (Homo sapiens, UniProt P50548 1-548).
T6 sequence: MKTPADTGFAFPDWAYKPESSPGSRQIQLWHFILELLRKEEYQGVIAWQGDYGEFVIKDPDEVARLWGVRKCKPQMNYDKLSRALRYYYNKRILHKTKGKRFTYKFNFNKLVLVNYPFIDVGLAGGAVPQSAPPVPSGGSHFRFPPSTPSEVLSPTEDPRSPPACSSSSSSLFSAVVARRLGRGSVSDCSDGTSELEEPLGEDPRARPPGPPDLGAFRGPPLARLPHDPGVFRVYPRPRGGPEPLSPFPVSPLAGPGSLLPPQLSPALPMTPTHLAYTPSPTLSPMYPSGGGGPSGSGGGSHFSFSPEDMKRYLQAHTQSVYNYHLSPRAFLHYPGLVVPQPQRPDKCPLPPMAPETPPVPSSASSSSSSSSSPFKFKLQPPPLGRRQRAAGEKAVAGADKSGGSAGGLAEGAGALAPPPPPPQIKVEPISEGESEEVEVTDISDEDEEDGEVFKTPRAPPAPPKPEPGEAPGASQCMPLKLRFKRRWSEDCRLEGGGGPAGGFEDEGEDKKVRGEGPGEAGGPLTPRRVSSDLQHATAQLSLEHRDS
The conditions noted are these: protein: recombinant; tags: N-terminal GST; dsDNA, one strand shown. The method in brief: as §1

A further test has as its target T7, ETV3L (Homo sapiens, UniProt Q6ZN32 1-361).
T7 sequence: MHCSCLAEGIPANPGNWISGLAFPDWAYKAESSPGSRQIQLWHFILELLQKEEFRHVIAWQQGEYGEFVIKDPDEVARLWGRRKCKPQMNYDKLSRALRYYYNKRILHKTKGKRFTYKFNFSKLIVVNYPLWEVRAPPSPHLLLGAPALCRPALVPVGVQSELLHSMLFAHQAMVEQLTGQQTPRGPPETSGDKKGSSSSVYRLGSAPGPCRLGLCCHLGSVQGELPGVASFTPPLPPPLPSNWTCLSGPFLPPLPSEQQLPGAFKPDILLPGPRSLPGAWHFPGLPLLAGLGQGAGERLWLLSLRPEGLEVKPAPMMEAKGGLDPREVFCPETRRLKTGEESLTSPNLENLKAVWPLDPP
As to conditions: protein: recombinant; tags: N-terminal GST; dsDNA, one strand shown. The method in brief:
as §1

The target in the next test is T8, ETS2 (Homo sapiens, UniProt P15036 1-469).
T8 sequence: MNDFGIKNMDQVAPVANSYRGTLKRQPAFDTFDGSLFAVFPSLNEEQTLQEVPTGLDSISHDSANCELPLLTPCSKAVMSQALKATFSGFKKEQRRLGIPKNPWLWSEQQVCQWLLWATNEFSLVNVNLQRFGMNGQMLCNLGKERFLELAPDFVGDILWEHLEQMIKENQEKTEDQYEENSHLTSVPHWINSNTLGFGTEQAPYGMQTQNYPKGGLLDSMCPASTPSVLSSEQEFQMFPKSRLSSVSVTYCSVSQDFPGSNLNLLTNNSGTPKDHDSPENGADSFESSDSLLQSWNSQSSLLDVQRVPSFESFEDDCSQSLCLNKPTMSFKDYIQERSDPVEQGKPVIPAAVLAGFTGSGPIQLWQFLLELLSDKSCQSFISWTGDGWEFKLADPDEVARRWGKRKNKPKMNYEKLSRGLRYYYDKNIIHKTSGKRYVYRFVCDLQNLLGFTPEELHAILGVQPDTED
As to conditions: protein: recombinant; tags: N-terminal GST; dsDNA, one strand shown. In a few lines:
as §1

For a further test, the target named is T9, SPDEF (Homo sapiens, UniProt O95238 1-335).
T9 sequence: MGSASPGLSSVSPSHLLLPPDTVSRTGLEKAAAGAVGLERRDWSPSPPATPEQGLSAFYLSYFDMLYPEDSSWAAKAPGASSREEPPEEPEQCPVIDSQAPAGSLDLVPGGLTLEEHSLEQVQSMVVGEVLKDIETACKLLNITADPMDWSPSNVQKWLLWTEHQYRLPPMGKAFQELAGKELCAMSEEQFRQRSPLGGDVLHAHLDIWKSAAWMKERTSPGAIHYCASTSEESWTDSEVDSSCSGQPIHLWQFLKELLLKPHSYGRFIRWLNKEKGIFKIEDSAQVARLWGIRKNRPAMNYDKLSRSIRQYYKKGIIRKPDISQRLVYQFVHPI
As to conditions: protein: recombinant; tags: N-terminal GST; dsDNA, one strand shown. In a few lines:
as §1

The target in the next test is T10, ETV7 (Homo sapiens, UniProt Q9Y603 1-341).
T10 sequence: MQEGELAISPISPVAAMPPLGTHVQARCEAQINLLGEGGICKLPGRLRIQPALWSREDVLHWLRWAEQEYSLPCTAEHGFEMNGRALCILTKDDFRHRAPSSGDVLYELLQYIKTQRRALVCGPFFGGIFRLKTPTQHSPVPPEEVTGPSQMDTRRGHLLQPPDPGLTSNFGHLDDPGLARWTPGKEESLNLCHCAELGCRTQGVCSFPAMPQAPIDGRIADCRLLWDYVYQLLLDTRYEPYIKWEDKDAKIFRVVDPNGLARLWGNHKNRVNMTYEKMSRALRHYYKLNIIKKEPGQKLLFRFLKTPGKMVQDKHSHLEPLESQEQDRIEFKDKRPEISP
The conditions noted are these: protein: recombinant; tags: N-terminal GST; dsDNA, one strand shown. The method in brief:
as §1

A further test deals with T11, ELF5 (Homo sapiens, UniProt Q9UKW6-2 1-255).
T11 sequence: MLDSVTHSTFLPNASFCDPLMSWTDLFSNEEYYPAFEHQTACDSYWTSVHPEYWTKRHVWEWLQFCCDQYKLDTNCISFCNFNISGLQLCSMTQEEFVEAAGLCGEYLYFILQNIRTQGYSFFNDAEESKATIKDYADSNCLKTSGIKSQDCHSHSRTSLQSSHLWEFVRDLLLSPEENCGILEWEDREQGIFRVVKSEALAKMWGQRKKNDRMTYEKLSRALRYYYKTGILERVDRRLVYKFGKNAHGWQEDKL
The conditions noted are these: protein: recombinant; tags: N-terminal GST; dsDNA, one strand shown. The method in brief:
as §1

Another test addresses T12, ETV3 (Homo sapiens, UniProt P41162-2 1-143).
T12 sequence: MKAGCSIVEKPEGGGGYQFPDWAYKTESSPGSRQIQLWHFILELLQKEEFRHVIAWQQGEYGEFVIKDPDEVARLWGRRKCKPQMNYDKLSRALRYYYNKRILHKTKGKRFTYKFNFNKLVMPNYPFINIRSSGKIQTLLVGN
As to conditions: protein: recombinant; tags: N-terminal GST; dsDNA, one strand shown. In a few lines: as §1

In the next test the target is ETV6 (Homo sapiens, UniProt P41212 1-452). As to conditions: protein: recombinant; tags: N-terminal GST; dsDNA, one strand shown. The method in brief:
as §1

ETV5, sequence (P41161 whole entry): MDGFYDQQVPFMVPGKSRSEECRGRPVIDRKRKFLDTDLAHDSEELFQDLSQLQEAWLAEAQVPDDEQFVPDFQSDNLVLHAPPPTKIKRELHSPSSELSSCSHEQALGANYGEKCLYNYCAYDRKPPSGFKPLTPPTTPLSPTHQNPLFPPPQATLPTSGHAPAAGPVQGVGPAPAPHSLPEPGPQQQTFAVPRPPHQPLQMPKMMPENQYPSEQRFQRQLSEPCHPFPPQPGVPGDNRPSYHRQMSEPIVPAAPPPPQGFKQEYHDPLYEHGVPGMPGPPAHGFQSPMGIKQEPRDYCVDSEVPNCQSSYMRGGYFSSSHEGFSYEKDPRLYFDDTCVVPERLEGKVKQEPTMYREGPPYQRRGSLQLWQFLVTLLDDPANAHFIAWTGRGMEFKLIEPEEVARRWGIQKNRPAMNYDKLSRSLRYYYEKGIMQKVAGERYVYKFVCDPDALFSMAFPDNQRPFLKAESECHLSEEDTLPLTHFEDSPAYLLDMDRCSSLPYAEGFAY
ETV6, sequence (P41212 whole entry): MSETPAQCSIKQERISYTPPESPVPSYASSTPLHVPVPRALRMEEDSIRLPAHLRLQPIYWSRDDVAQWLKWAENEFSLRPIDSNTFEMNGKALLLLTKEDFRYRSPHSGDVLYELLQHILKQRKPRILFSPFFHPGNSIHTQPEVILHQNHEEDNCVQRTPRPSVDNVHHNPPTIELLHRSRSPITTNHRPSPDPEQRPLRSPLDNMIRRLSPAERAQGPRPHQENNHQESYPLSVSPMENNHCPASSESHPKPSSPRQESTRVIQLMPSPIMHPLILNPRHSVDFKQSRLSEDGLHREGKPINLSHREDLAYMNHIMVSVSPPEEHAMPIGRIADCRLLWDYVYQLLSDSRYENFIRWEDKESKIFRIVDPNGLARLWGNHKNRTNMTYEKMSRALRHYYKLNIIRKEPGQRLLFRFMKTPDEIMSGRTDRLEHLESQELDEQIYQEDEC
ELF4, sequence (Q99607 whole entry): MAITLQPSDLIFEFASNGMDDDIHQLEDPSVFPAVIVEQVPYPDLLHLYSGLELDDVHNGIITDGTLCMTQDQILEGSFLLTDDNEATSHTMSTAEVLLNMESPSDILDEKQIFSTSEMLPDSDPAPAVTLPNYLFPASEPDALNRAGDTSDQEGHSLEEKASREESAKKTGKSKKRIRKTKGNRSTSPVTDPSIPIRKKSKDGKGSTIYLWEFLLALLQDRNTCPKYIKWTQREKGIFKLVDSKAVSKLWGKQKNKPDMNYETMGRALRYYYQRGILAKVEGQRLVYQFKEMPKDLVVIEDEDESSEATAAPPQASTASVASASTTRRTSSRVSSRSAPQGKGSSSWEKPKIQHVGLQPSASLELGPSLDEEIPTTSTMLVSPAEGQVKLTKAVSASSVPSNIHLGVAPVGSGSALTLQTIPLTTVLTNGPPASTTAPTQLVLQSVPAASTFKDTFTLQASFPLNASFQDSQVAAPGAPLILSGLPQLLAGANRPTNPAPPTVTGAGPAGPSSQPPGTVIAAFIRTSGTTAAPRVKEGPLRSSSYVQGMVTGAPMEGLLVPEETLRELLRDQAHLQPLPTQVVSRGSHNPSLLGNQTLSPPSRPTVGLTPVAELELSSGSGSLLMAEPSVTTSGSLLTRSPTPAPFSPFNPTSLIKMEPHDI
HSF1, sequence (Q00613 whole entry): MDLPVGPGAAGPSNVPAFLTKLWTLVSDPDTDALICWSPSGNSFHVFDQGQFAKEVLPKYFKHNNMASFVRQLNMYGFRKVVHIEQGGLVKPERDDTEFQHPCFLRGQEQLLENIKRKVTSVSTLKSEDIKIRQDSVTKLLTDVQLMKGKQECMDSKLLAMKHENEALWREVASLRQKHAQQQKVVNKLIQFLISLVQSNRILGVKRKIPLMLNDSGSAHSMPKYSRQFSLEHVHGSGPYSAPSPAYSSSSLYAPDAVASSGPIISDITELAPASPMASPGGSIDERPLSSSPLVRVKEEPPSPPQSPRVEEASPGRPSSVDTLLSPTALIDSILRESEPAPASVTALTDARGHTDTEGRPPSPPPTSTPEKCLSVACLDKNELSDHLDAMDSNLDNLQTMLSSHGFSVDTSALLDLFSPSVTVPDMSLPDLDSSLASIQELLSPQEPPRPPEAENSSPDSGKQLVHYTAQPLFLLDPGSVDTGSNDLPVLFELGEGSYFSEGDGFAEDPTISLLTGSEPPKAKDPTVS
ETV1, sequence (P50549 whole entry): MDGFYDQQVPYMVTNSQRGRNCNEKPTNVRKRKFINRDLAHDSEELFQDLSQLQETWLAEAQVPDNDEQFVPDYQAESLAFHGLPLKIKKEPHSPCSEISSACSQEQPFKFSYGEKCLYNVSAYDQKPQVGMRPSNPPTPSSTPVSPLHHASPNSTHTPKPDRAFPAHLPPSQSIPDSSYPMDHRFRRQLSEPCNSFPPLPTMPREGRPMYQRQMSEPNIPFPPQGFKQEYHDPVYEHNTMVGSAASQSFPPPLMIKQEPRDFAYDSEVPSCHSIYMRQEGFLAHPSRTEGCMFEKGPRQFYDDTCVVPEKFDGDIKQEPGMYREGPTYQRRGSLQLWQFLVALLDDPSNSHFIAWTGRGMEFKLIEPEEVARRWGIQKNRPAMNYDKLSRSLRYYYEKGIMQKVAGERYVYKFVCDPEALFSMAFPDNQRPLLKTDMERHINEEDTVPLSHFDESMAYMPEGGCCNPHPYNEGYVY
CRX, sequence (O43186 whole entry): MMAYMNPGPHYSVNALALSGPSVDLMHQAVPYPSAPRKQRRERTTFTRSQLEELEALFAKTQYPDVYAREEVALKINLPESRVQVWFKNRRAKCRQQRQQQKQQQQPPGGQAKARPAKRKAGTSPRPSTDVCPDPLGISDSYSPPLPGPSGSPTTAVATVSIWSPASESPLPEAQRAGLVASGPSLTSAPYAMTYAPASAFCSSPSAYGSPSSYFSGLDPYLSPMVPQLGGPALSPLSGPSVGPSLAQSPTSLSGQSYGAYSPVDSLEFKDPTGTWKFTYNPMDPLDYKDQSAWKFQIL

As for GGACCT, the binding signal with FEV was 1.47 fold enrichment (6-mer frequency, TF over GST control); with ETV5 it was 1.37 fold enrichment (6-mer frequency, TF over GST control); in the test with HSF1 it was 1.18 fold enrichment (6-mer frequency, TF over GST control); with SPIC, 1.46 fold enrichment (6-mer frequency, TF over GST control); with ELF4, 1.42 fold enrichment (6-mer frequency, TF over GST control); with ELK4, 1.31 fold enrichment (6-mer frequency, TF over GST control). The binding signal in the test with ETV2 was 1.57 fold enrichment (6-mer frequency, TF over GST control); with ELF3 it was 1.14 fold enrichment (6-mer frequency, TF over GST control); with CRX, 1.1 fold enrichment (6-mer frequency, TF over GST control); with ETV1, 1.28 fold enrichment (6-mer frequency, TF over GST control); with ERF, 1.31 fold enrichment (6-mer frequency, TF over GST control); in the test with ETV3L, 1.43 fold enrichment (6-mer frequency, TF over GST control). Also, the binding signal is 1.41 fold enrichment (6-mer frequency, TF over GST control) with ETS2; 1.53 fold enrichment (6-mer frequency, TF over GST control) with SPDEF; 1.34 fold enrichment (6-mer frequency, TF over GST control) in the test with ETV7; 1.27 fold enrichment (6-mer frequency, TF over GST control) with ELF5; 1.32 fold enrichment (6-mer frequency, TF over GST control) in the test with ETV3; 1.34 fold enrichment (6-mer frequency, TF over GST control) with ETV6.

(Values after publication PMC7862700, “An all-to-all approach to the identification of sequence-specific readers for epigenetic DNA modifications on cytosine”.)
